MITF TRPM1 inh – MITF TRPM1 promoter inhibition in SK-MEL-5 cells | SK-MEL-5 TRPM1 promoter luciferase, 24 h | inhibition, % at 12.5 µM | 330,000 compounds, 0.83% hits;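 active = mean inhibition across replicates of 60% or more, whatever share of single replicates reaches that level; inconclusive = some that reach 60%, reason not given; inactive = mean inhibition across replicates below 60%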
PfHsp90 set2 – inhibits growth of yeast expressing Plasmodium falciparum Hsp90 | AID 504621 | inhibition, % at 9.4 µM | S. cerevisiae expressing PfHsp90, BacTiter-Glo ATP, 48 h; yeast lacking PDR1 and PDR3 efflux regulators | 310,000 compounds, 0.32% hits;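 active = every replicate shows inhibition above about 80%, whatever the replicate mean, limit read from the data; inconclusive = mean inhibition reaches the set limit but some replicate falls short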
NSD2 inh – blocks human histone methyltransferase NSD2. 310,000 compounds, 0.54% hits. NSD2 peptide methylation, AlphaScreen, 120 min. O96028. inhibition, % at 12.5 µM; in the data active = inhibition above about 50%
Target sequence (O96028 whole entry, looked up): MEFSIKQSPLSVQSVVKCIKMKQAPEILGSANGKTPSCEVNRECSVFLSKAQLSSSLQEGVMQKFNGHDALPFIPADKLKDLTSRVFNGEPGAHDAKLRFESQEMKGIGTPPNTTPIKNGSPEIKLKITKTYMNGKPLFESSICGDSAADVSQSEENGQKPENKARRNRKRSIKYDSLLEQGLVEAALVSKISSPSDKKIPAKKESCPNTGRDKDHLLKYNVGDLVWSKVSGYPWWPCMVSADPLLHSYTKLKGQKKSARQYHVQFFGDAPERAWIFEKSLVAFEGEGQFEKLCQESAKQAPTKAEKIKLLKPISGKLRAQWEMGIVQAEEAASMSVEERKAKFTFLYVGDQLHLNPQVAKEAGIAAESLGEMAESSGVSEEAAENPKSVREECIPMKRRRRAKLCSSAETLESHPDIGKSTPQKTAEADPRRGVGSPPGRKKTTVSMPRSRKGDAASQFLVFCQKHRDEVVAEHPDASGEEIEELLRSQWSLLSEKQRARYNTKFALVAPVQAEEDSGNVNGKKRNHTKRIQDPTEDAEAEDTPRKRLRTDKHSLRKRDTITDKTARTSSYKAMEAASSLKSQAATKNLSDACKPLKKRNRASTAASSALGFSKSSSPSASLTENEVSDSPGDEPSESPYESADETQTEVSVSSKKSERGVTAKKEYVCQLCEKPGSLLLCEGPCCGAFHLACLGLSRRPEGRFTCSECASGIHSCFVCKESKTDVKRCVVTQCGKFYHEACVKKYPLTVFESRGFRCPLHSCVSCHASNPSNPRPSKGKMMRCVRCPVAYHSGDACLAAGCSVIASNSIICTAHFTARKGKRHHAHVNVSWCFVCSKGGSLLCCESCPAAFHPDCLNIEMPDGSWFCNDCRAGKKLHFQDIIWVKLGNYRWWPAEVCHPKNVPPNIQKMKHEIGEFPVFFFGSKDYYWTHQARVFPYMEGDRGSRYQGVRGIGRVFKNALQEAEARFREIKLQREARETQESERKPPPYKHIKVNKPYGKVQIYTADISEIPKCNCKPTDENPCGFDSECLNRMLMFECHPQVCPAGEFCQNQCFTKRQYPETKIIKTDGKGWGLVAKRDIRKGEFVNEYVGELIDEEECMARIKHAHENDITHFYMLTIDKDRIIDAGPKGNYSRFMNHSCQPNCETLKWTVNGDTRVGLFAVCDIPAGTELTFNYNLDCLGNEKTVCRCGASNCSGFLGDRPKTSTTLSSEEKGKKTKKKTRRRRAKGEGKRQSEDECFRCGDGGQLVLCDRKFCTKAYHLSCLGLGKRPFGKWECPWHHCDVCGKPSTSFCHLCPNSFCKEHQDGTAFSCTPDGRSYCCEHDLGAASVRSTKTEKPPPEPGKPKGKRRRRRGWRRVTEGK
MITF TRPM1 HTS – MITF TRPM1 promoter activation in melanoma cells; activation, % at 12.5 µM; AID 588334; SK-MEL-5 TRPM1-promoter luciferase, 24 h; % of positive control, neutral wells = 0; 300,000 compounds, 0.75% hits;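 active = mean activation of at least 80% with every replicate also reaching 80%; inconclusive = mean reaches 80% but some replicate falls short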
Glyco luc inh – blocks N-linked glycosylation in D54 reporter cells | reporter increase, % at 12.5 µM | D54 ERlucT glycosylation luciferase reporter, 24 h; percent of 100 nM tunicamycin response | 360,000 compounds, 0.23% hits | AID 588692;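 active = mean luciferase reporter signal, scaled so untreated is 0 and the glycosylation-blocking control 100, at or above a set limit in every replicate; inconclusive = mean reaches the limit but not every replicate does; inactive = mean below the limit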;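 also: luciferase carries N-glycosylation sites so blocking glycosylation raises the light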
Wnt act – activates Wnt/beta-catenin signaling in a reporter cell assay | activator, plate reader | activation, % at 9.35 µM | 300,000 compounds, 1.2% hits | AID 743398; in the data active = activation above about 30%, passing the limit was not always enough; inconclusive = no clear call, values can overlap the other calls
Of the large screens only hits and unclear results are named; the others gave an inactive call. Compounds with a hit are over-represented: about 2.9% of the library has one in this group of screens.

O=C(Nc1nc2c(ccc3ccccc32)s1)c1ccco1	Wnt act 38
COC(=O)c1cc(=O)n(-c2ccc(F)cc2)c(=Nc2ccc(F)cc2)s1	PfHsp90 set2 124.9, Glyco luc inh 39.2 (no result: NSD2 inh)
Cc1ccc(-c2csc(NC(=O)C3=COCCO3)n2)cc1	MITF TRPM1 HTS inconclusive (no result: Wnt act)
O=C(NC(Cc1ccccc1)C(=O)OCC(=O)N1CCc2ccccc21)c1ccco1 (stereo unspecified)	none (no result: Wnt act)
CCOc1cccc(N2C(=O)CC(N(CCc3ccc(OC)c(OC)c3)C(=O)CC)C2=O)c1 (stereo unspecified)	none
Cc1ccc2c(CNCc3ccccc3)cc(=O)oc2c1	Glyco luc inh 28.9
COc1ccc(C(=O)/C=C/C(=O)N(CC(=O)NC2CCCCC2)Cc2ccc(F)cc2)c(O)c1	MITF TRPM1 inh 99
Cc1ccc(NC(=O)c2scc3c2CCCC3)cc1	MITF TRPM1 HTS 115
O=C(Nc1ccccc1)Nc1cccc2nsnc12	Wnt act 40 (no result: PfHsp90 set2)
COc1ccccc1C=Cc1ccnc2ccccc12	none (no result: PfHsp90 set2)
Cc1cc(NC(=O)CCc2c[nH]c3ccccc23)ccc1Nc1cccnc1	none (no result: MITF TRPM1 inh, PfHsp90 set2, NSD2 inh, MITF TRPM1 HTS, Glyco luc inh)
CCOC(=O)C1(Cc2cccc(OC)c2)CCCN(C(=O)c2ccccc2C)C1 (stereo unspecified)	Wnt act 35
COc1cc([N+](=O)[O-])ccc1NC(=S)NC(=O)CC(C)(C)C	none
COc1cccc(OCC(O)CN2CCN(CCN3C(=O)c4cccc5cccc(c45)C3=O)CC2)c1 (stereo unspecified)	Glyco luc inh 34.3
COc1ccccc1C1=NN(C2=NN=C(N)Cc3ncnn32)C(O)(C(F)(F)F)C1 (stereo unspecified)	none
Cc1ccc(CNC(=O)Nc2ccccc2)c(C)c1	MITF TRPM1 HTS 118
O=c1sc(/C=N/Nc2ccccc2)c(Cl)n1Cc1ccccc1	Wnt act 46.4
CCC(C(=O)Nc1ccc2c(c1)OCCO2)n1nnc2ccccc2c1=O (stereo unspecified)	MITF TRPM1 HTS 88
CN(C)/C=C/C(=O)c1ccc2noc(-c3ccccc3)c2c1	PfHsp90 set2 106
COC(=O)C1=C(C)N(Cc2ccccc2C(F)(F)F)C(=NCc2cc(OC)c(OC)c(OC)c2)NC1c1cccc(F)c1 (stereo unspecified)	none (no result: MITF TRPM1 inh, PfHsp90 set2, NSD2 inh, MITF TRPM1 HTS, Glyco luc inh)
COc1cccc(-c2nc(C(N)=O)c3[nH]c(=O)n(-c4cccc(Cl)c4)c3n2)c1OC	none (no result: NSD2 inh)
N/C(=N\OC(=O)c1ccc(Cl)c(Cl)c1)c1ccccn1	none (no result: Wnt act)
COc1ccc(CN2C(=O)c3cccc4cccc(c34)C2=O)cc1	Wnt act 41 (no result: NSD2 inh)
O=C(c1ccccc1)C(CN1CCCCC1)c1ccccc1 (stereo unspecified)	MITF TRPM1 inh 97 (no result: NSD2 inh)
COCCNC(=O)c1cc2cc3ccc(OC)cc3nc2o1	none
CCOc1ccc(-n2c(COc3ccc(C)cc3)nnc2SCC(=O)c2ccc3ccccc3c2)cc1	none (no result: MITF TRPM1 inh, PfHsp90 set2, MITF TRPM1 HTS, Glyco luc inh, Wnt act)
Cn1c(=O)c2c(ncn2Cc2ccc(O)c([N+](=O)[O-])c2)n(C)c1=O	none (no result: MITF TRPM1 inh, PfHsp90 set2, NSD2 inh, MITF TRPM1 HTS, Glyco luc inh)
COCCNC(=S)N(C)[C@H]1C[C@H]2c3[nH]c4c(-c5ccccc5)cccc4c3CCN2C(=O)[C@H]1[C@H](C)O	none (no result: MITF TRPM1 inh, PfHsp90 set2, NSD2 inh, MITF TRPM1 HTS, Glyco luc inh)
COc1ccc(C2c3c(ncn(CCCO)c3=N)Oc3ccc4ccccc4c32)cc1OC (stereo unspecified)	none (no result: MITF TRPM1 inh, PfHsp90 set2, MITF TRPM1 HTS)
CC1CN(c2nc3ccccc3nc2SCC(=O)Nc2cccc(C(F)(F)F)c2)CC(C)O1 (stereo unspecified)	none (no result: NSD2 inh)
COc1ccc(-c2ccc3c(n2)CCCN3S(=O)(=O)c2c(C)noc2C)cc1	none (no result: MITF TRPM1 inh, PfHsp90 set2, MITF TRPM1 HTS, Glyco luc inh)
COc1ccc(-c2nn(-c3ccccc3)cc2C(=O)N2CCN(S(=O)(=O)c3ccccc3[N+](=O)[O-])CC2)cc1	PfHsp90 set2 99 (no result: MITF TRPM1 inh, MITF TRPM1 HTS)
CC(=O)c1ccc(NC(=O)c2ccc(C)c(Br)c2)cc1	Wnt act 69
COc1cccc(C(=O)Nc2cc3c(cc2Cl)OCCCO3)c1	Wnt act 38
Cc1ccnc(NC(=S)N2CCC(Nc3cccc(C(F)(F)F)c3)CC2)c1	none (no result: MITF TRPM1 inh, PfHsp90 set2, MITF TRPM1 HTS, Glyco luc inh, Wnt act)
CCc1ccccc1Nc1nc(N)nc(CSCC(=O)Nc2ccc(C)c(C)c2)n1	Wnt act 57
O=C1OC(CN(Cc2ccccc2)Cc2ccccc2)CN1N=Cc1ccc([N+](=O)[O-])o1 (stereo unspecified)	MITF TRPM1 inh 82 (no result: PfHsp90 set2)
Fc1ccc(CSc2ccc(-c3ccc4c(c3)OCO4)nn2)cc1	none
C[C@H]1CN(S(=O)(=O)C(C)(C)C)[C@H](CCO)/C1=C\c1ccccc1	none (no result: NSD2 inh)
Cc1ccc(/C=C/C(=O)c2ccccc(=O)c2O)cc1C	PfHsp90 set2 97
COc1cccc(NC(=O)Nc2nnc(N3C(C)CCCC3C)s2)c1 (stereo unspecified)	none
Nc1nc(CSc2ccccn2)nc(Nc2ccccc2)n1	MITF TRPM1 HTS 152, Wnt act 43 (no result: NSD2 inh)
Cc1ccc(S(=O)(=O)NCCC(=O)NCC(c2cccs2)N(C)C)cc1 (stereo unspecified)	none
O=C(CNS(=O)(=O)c1ccc(Cl)s1)N1CCN(c2ccccn2)CC1	none (no result: MITF TRPM1 inh, PfHsp90 set2, MITF TRPM1 HTS, Glyco luc inh, Wnt act)
Cc1ccc(-c2cc(C(=O)NC3CCCCC3)no2)cc1	MITF TRPM1 HTS 114.2
S=C(Nc1ccc2nsnc2c1)N1CCCCCC1	NSD2 inh 153, MITF TRPM1 HTS 94
C=CCn1c(Cc2cccs2)nnc1SCC(=O)Nc1ccc(OCc2ccccc2)cc1	none (no result: MITF TRPM1 inh, PfHsp90 set2, MITF TRPM1 HTS, Glyco luc inh, Wnt act)
Cc1ccc(-n2[nH]c3c4c(ccc3c2=O)C(=O)c2ccccc2C4=O)cc1	none
CS(=O)(=O)N(CC(=O)NC1CCCCC1)Cc1ccc(F)cc1	none
Cc1cc(NC(=O)c2ccc3nccnc3c2)ccc1Br	Wnt act 66
O=[N+]([O-])c1cccc(-c2cn3ccccc3n2)c1	Wnt act 67
CSc1ncc(Cl)c(C(=O)Nc2nnc(SC)s2)n1	none (no result: Wnt act)
COc1ccccc1-c1nnc2n1N=C(c1ccc(O)c(O)c1)CS2	NSD2 inh 56 (no result: Wnt act)
CC(=O)c1c[nH]c(C(=O)Nc2ccc(N3CCCCCC3)cc2)c1	none (no result: PfHsp90 set2)
CCN(Cc1ccncc1)C(=O)c1cc(COc2ccc(C)c(C)c2)on1	none
Cc1cccc(Cc2cnc(NC(=O)C3=NCCN3)s2)c1	none (no result: PfHsp90 set2)
CCN1CCN(c2ccc(S(=O)(=O)N3CCCCC3)cc2NC(=O)/C=C/c2ccc(OC)c(OC)c2)CC1	none (no result: PfHsp90 set2)
COc1ccc([C@H]2Cc3cccc(O)c3C(=O)O2)cc1O	none (no result: NSD2 inh)
CCCN1CCCCC(NC(=O)c2ccccc2OC)C1=O (stereo unspecified)	none (no result: MITF TRPM1 inh, PfHsp90 set2, NSD2 inh, MITF TRPM1 HTS, Glyco luc inh)
COc1cccc(OCc2cc(C(=O)N3CCN(c4ccccc4O)CC3)no2)c1	MITF TRPM1 HTS 97
CCOC(=O)C1(Cc2ccccc2)CCCN(C(=O)c2cnn(CC)c2)C1 (stereo unspecified)	MITF TRPM1 HTS 91
c1ccc2c(c1)CCc1c(-c3ccncc3)n[nH]c1-2	Wnt act 44
CCC(C)NC(=O)c1cc(-c2ccccc2O)on1 (stereo unspecified)	none (no result: MITF TRPM1 inh, NSD2 inh, MITF TRPM1 HTS)
CC(C)(C)c1ccc(-c2nnc(SCC(=O)Nc3ccc(S(=O)(=O)Nc4nccs4)cc3)n2Cc2ccco2)cc1	none (no result: MITF TRPM1 inh, PfHsp90 set2, MITF TRPM1 HTS, Glyco luc inh, Wnt act)
CCCc1nnc(NC(=O)c2nc(S(=O)(=O)Cc3ccc(C)cc3)ncc2Cl)s1	MITF TRPM1 inh 69
CC1CN(c2cnn(C(C)C)c(=O)c2Cl)CC(C)O1 (stereo unspecified)	none
O=C(CN1C(=O)/C(=C/c2ccco2)SC1=S)Nc1ccc(C(=O)O)c(O)c1	NSD2 inh 135
COc1ccc(C(=O)Nc2cc3c(cc2Cl)OCCCO3)cc1	none (no result: Wnt act)
CCN1CCN(c2ccc(S(=O)(=O)N3CCCCC3)cc2NC(=O)c2ccc([N+](=O)[O-])s2)CC1	MITF TRPM1 inh 85 (no result: PfHsp90 set2)

High-throughput results as filed in PubChem.
